Data published in the supplement of paper PMC3334620.
Whole data set: some 33,000 sequences, median “E-score (-0.5 to 0.5)” near -0.04, cut for the highest 2% near 0.36. This excerpt belongs to a sample that is enriched for the highest values.

These sequences were tested against T1, Hmlalpha2 (UniProt P0CY09) (assay: PBM E-score (8-mer binding enrichment) (E-score (-0.5 to 0.5)); higher = stronger / more preferred TF binding). Settings: protein concentration: 200 nM; construct: GST-full length.
T1 sequence: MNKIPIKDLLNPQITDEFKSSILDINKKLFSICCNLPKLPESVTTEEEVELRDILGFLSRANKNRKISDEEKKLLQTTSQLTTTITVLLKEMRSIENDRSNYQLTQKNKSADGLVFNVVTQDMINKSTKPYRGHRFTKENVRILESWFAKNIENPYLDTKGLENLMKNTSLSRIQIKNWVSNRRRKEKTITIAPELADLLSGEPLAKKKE
Outline: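 Yeast transcription factors, full-length or as DNA-binding domains, were expressed with a GST tag using PURExpress in vitro transcription/translation. At about 100-200 nM they were applied to universal all-10-mer Agilent arrays, double-stranded by primer extension on fresh or once-stripped slides. Fluorescent anti-GST detected bound protein, and masliner normalised the scans. E-scores for ungapped eight-base words, pooled with reverse complements, came from the Universal PBM Analysis Suite.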

Point of comparison: CTTACATC, “PBM E-score” value 0.283. Against it:
- CCGGGGAG — lower, -0.241
- CAAGTCTG — lower, -0.00344
- ACCTCTTC — lower, -0.0525
- CGACGTTA — lower, 0.231
- CGATGGAC — lower, 0.0281
- CTTTTCAC — lower, 0.0898
- AATCATGT — higher, 0.409
- AAGCATGG — lower, -0.112
- AAGCATGC — lower, 0.117
- AACCATGC — lower, -0.0458
- AACCATGT — higher, 0.368
- AATCATGA — lower, 0.0793
- AATCATGG — lower, 0.0457
- AACCATGA — lower, 0.149
- AAGCATGT — higher, 0.377
- CCCCATTC — lower, -0.266
- CGGGCATC — lower, -0.287
- AAATTCCT — lower, -0.135
- CATTCTGA — lower, -0.213
- GCAGTTGA — lower, -0.157
- AAAGAGCT — lower, -0.0941
- GAGCTCCC — lower, -0.322
- AATTTTAC — higher, 0.347
- ATTTTTAC — higher, 0.368
- AAATTTAC — higher, 0.375
- ATTTTTAA — lower, 0.237
- AAATTTAT — lower, 0.201
- AAATTTAG — lower, 0.0397
- AACCCTAC — lower, -0.0838
- GAATTAGC — lower, -0.0766
- AGCTCTAT — lower, -0.102
- AGAGTGTA — lower, 0.0904
- ACGCTATA — lower, 0.0242
- AATACGTA — higher, 0.317
- ATTACGTG — higher, 0.452
- ACTACGTG — lower, 0.144
- CTTACGTA — higher, 0.307
- ATTACGTC — higher, 0.321
- AATACGTG — higher, 0.383
- AATACGTC — lower, 0.226
- GTTACGTA — higher, 0.293
- ATTACGTA — higher, 0.431
- GGCCCGAA — lower, -0.135
- ATATCGGA — lower, -0.0245
- CCACCAGG — lower, -0.268
- CCTAGGCG — lower, -0.303
- ATTCCCAC — lower, -0.125
- TATTGTAA — higher, 0.318
- CCTTGTAA — higher, 0.454
- ACTTGTAA — higher, 0.381
- CTTTGTAA — higher, 0.414
- CCTTGTAG — lower, 0.195
- ATTTGTAA — higher, 0.344
- ACTTGTAC — lower, 0.12
- TCTTGTCA — lower, 0.219
- ACTTGTAG — lower, 0.0979
- CCTTGTAC — higher, 0.327
- CTTTGTAC — lower, 0.2
- TCTTGTAA — higher, 0.439
- GCTACAAA — lower, 0.0715
- GAGCTACC — lower, -0.059
- CAGCTGTA — lower, -0.117
- CCAGGAGG — lower, -0.191
- ATCCAGCA — lower, -0.0498
- CGATGATA — lower, 0.0847
- CCTTGTTC — lower, -0.0497
- GCTTGTAA — higher, 0.411
- GATTGTAA — lower, 0.247
- CCTTGTTA — higher, 0.371
- GCTTGTAC — lower, 0.243
- ACTTGTTA — lower, 0.259
- CCCATATC — lower, -0.145
- CAAAGGAG — lower, -0.0938
- ATTAATGA — lower, 0.0848
- CCAGGCAA — lower, -0.265
- AGCATAGG — lower, -0.178
- AACAGGTT — lower, 0.11
- ATTACAGA — higher, 0.333
- ATTACAAA — higher, 0.414
- CTCACACC — lower, -0.254
- CTTACAAC — higher, 0.301
- ATTACAAC — higher, 0.4
- ATTACAAG — higher, 0.466
- CTTACAAG — higher, 0.312
- ATTACGAA — higher, 0.289
- ATTACACC — higher, 0.382
- GTTACAAC — lower, 0.258
- ATTACAGG — higher, 0.352
- CTTACACC — lower, 0.0787
- CTTGAGGA — lower, -0.227
- ATATGCCC — lower, -0.274
- AGTGAACA — lower, 0.154
- AGATTCTA — lower, 0.0504
- ATATAGGA — lower, 0.0657
- ACCAGGAC — lower, 0.0306
- CATGTGAA — higher, 0.318
- CCATGAGG — lower, -0.313
- AAAGAAAT — lower, 0.175
- GACAGGCC — lower, -0.143
- CGCTCTGA — lower, -0.135
- ACGAGGGA — lower, -0.0452
- CGGTAAAG — lower, 0.00317
- ATTACATC — higher, 0.445
- ATTACAGC — lower, 0.141
- ACTACAAT — lower, 0.137
- AGTACAAT — lower, 0.25
- ATTACAAT — higher, 0.385
- TTTACAAA — higher, 0.412
- CTTACAAA — lower, 0.232
- TCTACAAA — lower, 0.252
- ATGGGACG — lower, -0.19
- GCAAAGAC — lower, -0.121
- CTGCGCGC — lower, -0.00351
- TGCAGCAA — lower, -0.0391
- GATACTCA — lower, -0.0664
- ACTTACAG — lower, 0.134
- ACTTACAC — higher, 0.378
- GCTTACAC — higher, 0.362
- ACTTACAA — higher, 0.29
- CCTTACAC — higher, 0.334
- ACTTACAT — higher, 0.43
- ACAGTAGC — lower, -0.0946
- CCCCCCGG — lower, -0.366
- ACTCTACC — lower, -0.0519
- ATTGTGTC — lower, 0.233
- GTTGTGTA — higher, 0.448
- ATTGTGTA — higher, 0.42
- GTTGTGCA — lower, -0.00044
- ATTGTATA — lower, 0.171
- GTTGTATA — higher, 0.38
- CTTGTGTA — higher, 0.41
- CTTGTGTC — lower, 0.0968
- ATTGTGTG — lower, 0.112
- GTTGTGGA — lower, 0.0527
- CTTGTATA — higher, 0.289
- CTTGTGAA — lower, 0.182
- ACTGTTCG — lower, 0.0673
- AACTGCTA — lower, -0.0585
- AGAGGTGA — lower, -0.0117
- CACCAGTA — lower, -0.0753
- ACGGACAT — lower, -0.0204
- ATAACACG — higher, 0.461
- CTAACACC — lower, 0.153
- GTAACACA — higher, 0.324
- CTAACAAG — lower, 0.175
- CTAACACA — higher, 0.376
- ATAACAAG — higher, 0.352
- AGAACACA — lower, 0.268
- ATAACACC — lower, 0.259
- ATAACACA — higher, 0.439
- GTTCTAGA — lower, -0.00839
- CCCTGACG — lower, -0.351
- ATTTAGCC — lower, 0.0155
- GACCTTGC — lower, -0.356
- AGTTTCGG — lower, -0.031
- ACAACAAA — higher, 0.284
- CCAACACA — lower, 0.248
- CCAACACG — higher, 0.375
- GCAACACA — lower, 0.167
- ACAACACG — higher, 0.417
- ACAACAGG — lower, 0.155
- TCAACACA — higher, 0.43
- ACAACACT — lower, 0.248
- TCAACAGA — lower, 0.149
- ACAACACC — lower, 0.182
- ACAACACA — higher, 0.405
- CCAACACC — lower, -0.206
- GGTATGCA — lower, -0.0286
- AGGCCTTC — lower, -0.156
- AATCCGTG — lower, -0.129
- CGTCCATA — lower, 0.0125
- GGCAACAA — lower, 0.0607
- TAATTTCA — lower, 0.182
- ATCAAGTG — lower, -0.0416
- CAGCATTA — lower, 0.109
- GCATTTCA — lower, -0.082
- GCACGACC — lower, -0.188
- ACACGACT — higher, 0.391
- ACACGACG — higher, 0.42
- CCACGACC — lower, -0.0888
- ACACGACC — higher, 0.396
- ACACGAAT — higher, 0.356
- ACACGAGA — higher, 0.291
- ACACGAGG — higher, 0.292
- ACACGAGT — higher, 0.389
- AGACGACG — lower, -0.129
- AAACGACT — lower, -0.0906
- CCACGACG — lower, -0.097
- AAATGCAG — lower, -0.012
- ACCCGACC — lower, -0.145
- ACTAACGG — lower, -0.168
- ACACGACA — higher, 0.412
- TCACGACA — lower, 0.116
- CCACGACA — lower, -0.103
- CTTACGCA — higher, 0.341
- ATTACGCA — higher, 0.435
- ATTACGGG — lower, -0.0184
- GTTACGCA — lower, 0.277
- ATTACGCG — higher, 0.467
- ATTACGCC — lower, 0.187
- CGAAGAGC — lower, -0.12
- CCAAGCAG — lower, -0.127
- AACAGCTA — lower, 0.115
- ACCTGAGG — lower, -0.266
- CATTAACG — lower, 0.277
- TATTAATA — lower, 0.173
- AATTAACA — higher, 0.425
- GATTAACC — lower, -0.108
- TATTAACA — higher, 0.428
- GATTAAGA — lower, 0.0797
- CATTAACA — higher, 0.409
- TATTAAAA — lower, 0.24
- CATTAACC — lower, 0.128
- AATTAACC — lower, 0.104
- AATTAACT — lower, 0.173
- GATTAACA — higher, 0.413
- GGCAGTTA — lower, 0.0486
- CACCGGGC — lower, -0.256
